Data: PubChem BioAssay (NCI)
About 83,000 compounds went through this panel and 20% of them were active in at least one assay; those are over-represented in the sample as a whole.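 Single-concentration screen, 48 h exposure, 96-well plates. Endpoint: percent growth. Below 10 = active.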 A number with no mark means an inactive call. The source made the active and inactive calls.

Tested on: HL-60(TB) leukemia
Assay: NCI-60 one-dose screen, 48 h (100 = growth as untreated, 0 = no growth, -100 = all killed)
Details: 10 µM unless noted

Structure (SMILES)	growth
NC(=O)c1c(NC(=O)c2ccc(C(F)(F)F)cc2Cl)sc2c1CCC(=O)C2	-12.9% (active)
CC(=O)c1c(C)nc2ccccc2c1/C=C/c1cccc(C)c1	28.2%
COc1ccc(N=N/N=c2\sc3cc(OC)ccc3n2C)cc1	102%
N/C(=N\C(N)=N\c1nc2ccccc2s1)c1cccc(Cl)c1	19.7%
CC1CCCCN1C(=S)Nc1ccc(S(=O)(=O)N2CCCCC2)cc1 (stereo unspecified)	102%
CCCCNC1=C(OCC)C(=O)c2ccccc2C1=O	101%
Clc1ccc(Oc2ccc(Nc3ncnc4onc(-c5ccccc5)c34)cc2)c(Cl)c1	100%
COc1ccc(O)c(N=Nc2nccs2)c1	-22.5% (active)
CCN(CC)CCN1CC(O)=C(c2nc(-c3ccc(Cl)cc3)cs2)C1=N	-33.7% (active)
Nc1cc(Br)c(-c2nn3c(CCC(=O)c4nc5ccccc5[nH]4)nnc3s2)c(Br)c1	100%
C=CCNC(=S)N/C=C(/C(=O)c1ccccc1)c1ccccc1	101%
COc1cc2c(c(OC)c1OC)-c1ccc(N)c(=O)cc1[C@@H](NC(C)=O)CC2	3.69% (active)
O=C(NC1CCN(Cc2ccccc2)CC1)c1cc(-c2ccncc2)nc2ccc(Cl)cc12	15.2%
Cn1c(I)c(C#CCO[Si](C)(C)C(C)(C)C)c(=O)[nH]c1=O	-41.2% (active)
CCCCCC(=C/c1ccccc1)/C=N/N=C(N)N	-30.2% (active)
CC1=C(CCCOC(=O)NCCCl)C2=C(C)C3(CC3)[C@@](C)(O)C(=O)C2=C1	44.7%
